Compound activity (PubChem BioAssay)
SMN2 splice up: increases expression of the SMN2 splice variant; HEK293 SMN2-luciferase splicing reporter, luminescence, 30-36 h; Potency, µM (series often up to 46.1 µM), for the others: at the highest dose activity change, positive = activation, usual class: activators; 210,000 tested, 2.8% active; also: % of control where 0% means no effect; nearly all actives have a fitted effect of over 55% in size
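qHTS luciferase splicing reporter: luminescence rises when SMN2 exon 7 is included in transfected HEK293 cells. Compound exposure lasted 30-36 h at 37C, with 4.5 mM final sodium butyrate as control, followed by a ONE-Glo read.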
Luc counter: Kinase-Glo luciferase inhibition (counter-screen); Q27757; Kinase-Glo luciferase, ATP luminescence, 8 min; 200,000 tested, 0.28% active; AID 1379; Potency, µM (titrated, usually from 38.3 µM), without a hit: at the highest dose activity change, negative = inhibition, most hits filed as inhibitors; also: % is scaled to controls: 0 for no effect and ±100 for the full control effect; nearly all actives have a fitted effect of over 60% in size
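Light output from Kinase-Glo luciferase with luciferin and 10 uM ATP in 50 mM imidazole pH 7.2, KCl, MgCl2, Tween 20, BSA; compound pin-delivered, 8-min ambient incubation, then luminescence read.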
ELG1 genotoxic: induces genotoxicity in HEK293T cells with luciferase-tagged ELG1; HEK293T ELG1-luciferase reporter, luminescence, 16 h; Potency, µM (top dose mostly 46 µM), for the others: at the top dose activity change, positive = activation, hits mostly activators; 330,000 tested, 1.3% active; AID 504466; also: % of control where 0% means no effect; nearly all actives have a fitted effect of over 60% in size
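HEK293T cells expressing luciferase-tagged ELG1 were exposed to compound or DMSO vehicle for 16 hr at 37 °C and 5% CO2. Luciferase activity was then measured with ONE-Glo after 30 min at room temperature.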
Rab9 prom act: Rab9 promoter activation; Huh7 Rab9 promoter-luciferase reporter, luminescence, 24 h; Potency, µM (highest dose often 9.22 µM), without a hit: at the highest dose activation, negative = inhibition, actives largely listed as activators; 320,000 tested, 2.8% active; also: % of control where 0% means no effect; nearly all actives have a fitted effect of over 60% in size
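Using Huh7 cells stably transfected with Rab9 promoter–luciferase, compounds were incubated 24 h at 37 °C, 5% CO2; luciferase luminescence was read 10 min after reagent addition.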
NPC1 promoter act: activates the NPC1 promoter; Huh7 NPC1 promoter luciferase reporter, 24 h; Potency, µM (top dose mostly 9.22 µM), without a hit: at the highest dose activation, most hits filed as activators; 320,000 tested, 2.4% active; also: % of control where 0% means no effect; nearly all actives have a fitted effect of over 60% in size
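Compounds in DMSO were transferred onto Huh7 NPC1-luciferase reporter cells pre-incubated 2 h; after 24 h at 37 °C, Amplite reagent was dispensed and luminescence recorded 10 min later.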
FLuc counter: firefly luciferase modulation, counter-screen for miR-21 project; AID 588342; Potency, µM (titrated, usually from 57.5 µM), without a hit: at the top dose activity change, negative = inhibition, most hits filed as inhibitors; purified FLuc, Km substrates, luminescence inhibition; 360,000 tested, 6.9% active;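 also: plate controls were vehicle for no effect and reference inhibitor for full effect; nearly all actives have a fitted effect of over 55% in size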
Target sequence (P08659 whole entry, looked up): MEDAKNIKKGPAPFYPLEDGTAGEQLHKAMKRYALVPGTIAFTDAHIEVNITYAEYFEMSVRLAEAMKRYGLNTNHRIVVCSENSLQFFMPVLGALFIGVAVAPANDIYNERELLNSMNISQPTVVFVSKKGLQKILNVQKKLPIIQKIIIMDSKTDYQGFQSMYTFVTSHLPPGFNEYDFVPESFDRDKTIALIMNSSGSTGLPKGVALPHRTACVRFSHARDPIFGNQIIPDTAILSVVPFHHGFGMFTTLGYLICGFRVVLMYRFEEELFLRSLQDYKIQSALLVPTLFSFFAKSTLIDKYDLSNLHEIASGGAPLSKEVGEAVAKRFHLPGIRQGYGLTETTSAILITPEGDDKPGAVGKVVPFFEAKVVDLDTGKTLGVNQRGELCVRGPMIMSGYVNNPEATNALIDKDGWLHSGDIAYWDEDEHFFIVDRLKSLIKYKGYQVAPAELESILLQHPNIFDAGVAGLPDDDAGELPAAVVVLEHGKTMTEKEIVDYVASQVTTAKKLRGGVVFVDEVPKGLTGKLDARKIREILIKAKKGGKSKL
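Purified P. pyralis luciferase (10nM final) with 10uM D-luciferin and 10uM ATP (Km levels) in 50mM Tris acetate pH 7.5, 10mM Mg acetate, 0.01% Tween-20, 0.05% BSA; qHTS 6-point titration, ~60 µM downward; luminescence read.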
* = called active by the depositor; [ ] = dose if it differs, or a comment. Shown are actives, neighbours in structure and some others; about 7.4% of the full set was active somewhere. Calls follow the shape of the dose curve; as a rule, active = well fitted curve in the direction sought with a large enough effect; inconclusive = small, poorly fitted or top-dose-only effect, or another doubt; inactive = no such curve, though single readings can be large; an effect the other way counts as inactive or inconclusive. Potency is read from the fitted curve at half-maximal effect.

Screening Cc1ccc(OCC(=O)Nc2cccc3ccc(C)nc23)c(C)c1 returned SMN2 splice up 1% and FLuc counter 0%.
COc1ccc(C2CC(c3ccc(Cl)cc3)=NN2c2ccc(S(N)(=O)=O)cc2)cc1 (configuration not stated) was read as ELG1 genotoxic -8%.
Screening O=C(Nc1ccc2nc(SCC(=O)N3CCCC3)sc2c1)c1ccccc1F returned FLuc counter 24µM*.
Screening COc1cc(NC(=O)CCc2c(C)nn(-c3ccc(N4CCOCC4)nn3)c2C)cc(OC)c1OC returned ELG1 genotoxic 1%[9.26 µM], Rab9 prom act 8%, NPC1 promoter act 0% and FLuc counter -19%.
Screening Cc1ccc(C(=O)Nc2ccc3oc(-c4cccnc4)nc3c2)c(Cl)c1 returned SMN2 splice up -5% and FLuc counter inconclusive.
For CN(Cc1ccccc1)C(=O)C1CCC(CNS(=O)(=O)c2ccc3c(c2)CCCC(=O)N3)CC1 (configuration not stated) the results were FLuc counter -3%.
`CCCS(=O)(=O)c1ncc(Cl)c(C(=O)Nc2c(C(=O)c3ccccc3)oc3ccccc23)n1` gave SMN2 splice up 1% and FLuc counter 0%.
O=C1CC(c2ccc(F)cc2)Sc2nc(-c3ccccc3)c(-c3ccccc3)n21 (configuration not stated) was read as SMN2 splice up -17%, Luc counter 13%, ELG1 genotoxic 0%, Rab9 prom act -4%, NPC1 promoter act -2% and FLuc counter 0%.
Screening COc1ccc(CC(=O)Nc2nc(C)cs2)cc1 returned SMN2 splice up 5%, Luc counter 2%, ELG1 genotoxic 5%, Rab9 prom act 7%, NPC1 promoter act 6% and FLuc counter -8%.
Screening O=C(Nc1ccccn1)c1cc2ccccc2cc1O returned ELG1 genotoxic 2.3µM*, Rab9 prom act 4µM*, NPC1 promoter act 3.5µM* and FLuc counter 2.4µM*.
COc1ccc(C(=O)/C=C/c2ccc(F)cc2)c(OC(=O)c2ccc([N+](=O)[O-])cc2)c1 was read as SMN2 splice up 4%, Luc counter 2%, ELG1 genotoxic inconclusive, Rab9 prom act -2%, NPC1 promoter act 12% and FLuc counter 9.5µM*.
`O=S(=O)(c1cccc(-c2cn3cccnc3n2)c1)N1CCCCCC1` gave SMN2 splice up -15%, Luc counter 0%, ELG1 genotoxic -19%, Rab9 prom act 8%, NPC1 promoter act 0% and FLuc counter 2%.
`CC(C)N(CCNC(=O)c1ccc(OCC2CCCO2)cc1)C(C)C` (configuration not stated) gave ELG1 genotoxic 0%, Rab9 prom act -1%, NPC1 promoter act -2% and FLuc counter -1%.
CCc1ccc(C2CC(=O)c3c([nH]c(C(=O)OCC4CCCCC4)c3C)C2)cc1 (configuration not stated) was read as SMN2 splice up 10% and FLuc counter 4%.
CSc1nnc(-c2ccc(F)cc2)o1 was read as SMN2 splice up -2%, Luc counter 1%, ELG1 genotoxic 9%, Rab9 prom act 7%, NPC1 promoter act -3% and FLuc counter -14%.
Screening O=C(N/N=C/c1ccco1)c1ccc2nc[nH]c2c1 returned ELG1 genotoxic 0%, Rab9 prom act -4%, NPC1 promoter act -1% and FLuc counter -5%.
Screening CCOC1=C/C(=C/c2c(N)n3nc(-c4ccccc4)sc3nc2=O)C=CC1=O returned SMN2 splice up 0%, Luc counter 0%, ELG1 genotoxic -1%, Rab9 prom act -3%, NPC1 promoter act -4% and FLuc counter inconclusive.
`O=C(Nc1ccc(Cl)cc1Cl)c1n[nH]c(Cn2cncn2)n1` gave SMN2 splice up 18%, Luc counter -2%, ELG1 genotoxic inconclusive, Rab9 prom act 17%, NPC1 promoter act 16% and FLuc counter 4.3µM*.
`C[C@H]1OC(=O)CC[C@@H]2[C@]1(C)CCC1[C@@]2(C)CC[C@@]2(C)C3CC(C)(C)CC[C@]3(CO)CC[C@]12C` (some centres not stated) gave SMN2 splice up 4% and Luc counter -2%.
`COc1ccccc1CNC(=O)COc1ccc(C)cc1` gave ELG1 genotoxic -2%, Rab9 prom act 2%, NPC1 promoter act 3.2µM* and FLuc counter 2%.
Screening CCSc1nc2sc3c(c2c(=O)n1-c1ccc(C)cc1)CCCC3 returned SMN2 splice up -5% and FLuc counter -12%.
`C/C(=N\Nc1ccc(Cl)c(C(=O)O)c1)c1ccc(N2CCOCC2)cc1` gave ELG1 genotoxic inconclusive, Rab9 prom act inconclusive, NPC1 promoter act 27% and FLuc counter 24µM*.
Screening O=C(c1ccccc1)c1ccc(N2CCCC2)cc1 returned SMN2 splice up 25µM*, Luc counter -5%, ELG1 genotoxic 3.7µM*, Rab9 prom act 2.5µM*, NPC1 promoter act 3.2µM* and FLuc counter 6.7µM*.
For O=C(Nc1ccccc1)Nc1ccc(Cl)c(S(=O)(=O)N2CCOCC2)c1 the results were SMN2 splice up -20%, Luc counter -2%, ELG1 genotoxic -11%, Rab9 prom act -8%, NPC1 promoter act -9% and FLuc counter inconclusive.
`O=C(c1cc2ccccc2o1)N1CCCC1` gave Luc counter -1%, ELG1 genotoxic 13%, Rab9 prom act 12%, NPC1 promoter act 1% and FLuc counter -18%.
`COC(=O)c1sccc1-c1ccc(C(=O)Nc2cccnc2)o1` gave SMN2 splice up 18µM*, Luc counter -13%, ELG1 genotoxic 16%, Rab9 prom act 3.5µM*, NPC1 promoter act 2.2µM* and FLuc counter 8.5µM*.
`O=C(COc1ccc2ccc(=O)oc2c1)Nc1ccc2c(c1)OCCO2` gave SMN2 splice up 12%, Luc counter 0%, ELG1 genotoxic 8%, Rab9 prom act 27%, NPC1 promoter act 2% and FLuc counter 9.5µM*.
Screening O=C(C[n+]1cc(-c2ccc(F)cc2)n2c1CCC2)N1c2ccccc2Sc2ccccc21 returned SMN2 splice up 76%, Luc counter -2%, ELG1 genotoxic inconclusive, Rab9 prom act 2.8µM*, NPC1 promoter act inconclusive and FLuc counter 2.4µM*.
Screening O=C(Nc1ccc(SC(F)F)cc1)c1ccc(F)cc1 returned SMN2 splice up 11µM*, Luc counter -2%, ELG1 genotoxic inconclusive, Rab9 prom act 1.3µM*, NPC1 promoter act 2.2µM* and FLuc counter 8.5µM*.
Screening Cc1cc(C)c2c(N)c(C(=O)NNC(=O)c3ccccc3)sc2n1 returned SMN2 splice up 11µM*, Luc counter -1%, ELG1 genotoxic inconclusive, Rab9 prom act 3.5µM*, NPC1 promoter act 3.2µM* and FLuc counter inconclusive.
For CCCCn1nc(NC(=O)c2cccs2)c2cc3cc(OC)ccc3nc21 the results were SMN2 splice up 9%, Luc counter 2%, ELG1 genotoxic 0%, Rab9 prom act -6%, NPC1 promoter act -1% and FLuc counter 19µM*.
CCOc1ccc(-n2c(-c3ccc(Br)cc3)cc3c2CC(C)(C)CC3=O)cc1 was read as SMN2 splice up -2% and FLuc counter 1%.
For CC(=O)c1cnc(Nc2ccc(C)cc2)s1 the results were SMN2 splice up inconclusive, Luc counter 0%, ELG1 genotoxic inconclusive, Rab9 prom act inconclusive, NPC1 promoter act 23% and FLuc counter inconclusive.
